A short description of assay [1]: rapamycin-like changes in RPL19A-GFP expression – cell-based, S. cerevisiae, multiplex flow cytometry, primary screen (AID 1862; in the data active = percent of DMSO control GFP below about 86%;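 also: lower values mimic rapamycin by blocking the RPL19A rise seen in DMSO cells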). Conditions: S. cerevisiae RPL19A-GFP strain, flow cytometry fluorescence, 3 h; at 10 µM; stronger effect = lower value.
The nature of assay [2]: TOR pathway GLN3 branch reporter MEP2-GFP changes – S. cerevisiae, multiplex flow cytometry, primary screen (AID 1867;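 active = GFP response, as percent of the DMSO control, above the screen-wide mean plus 3 SD, about 139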;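 also: median GFP channel fluorescence of barcode-gated MEP2-GFP cells measured by flow cytometry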). Conditions: S. cerevisiae MEP2-GFP strain, 3 h, at 10 µM, stronger effect = higher value, 100% means same as DMSO wells. In general terms: A flow cytometer gives signals particle by particle.
The nature of assay [3]: TOR pathway RTG branch CIT2 reporter changes – S. cerevisiae, GFP fusion, multiplex flow cytometry, primary screen (AID 1870;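 active = percent response above a set limit, the screen-wide mean plus 3 SD, cut at about 130% in these data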;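 also: barcoded CIT2-GFP strain pooled with four other GFP strains with rapamycin as positive control; median GFP fluorescence per well over plate mean of DMSO wells so 100% = DMSO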). The conditions noted are these: S. cerevisiae CIT2-GFP expression, 3 h, at 10 µM, stronger effect = higher value.
The nature of assay [4]: TOR pathway LAP4-GFP level changes – S. cerevisiae, multiplex flow cytometry, primary screen (AID 1873). Conditions: S. cerevisiae LAP4-GFP expression, 3 h, at 10 µM, stronger effect = higher value.
The nature of assay [5]: yeast AGP1-GFP level changes, GLN3 branch – cell-based, multiplex flow cytometry, S. cerevisiae, primary screen (AID 1887;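 active = GFP signal above the screen-wide mean plus 3 SD, that is over about 124.5% of the solvent control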;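 also: AGP1-GFP fusion strain of S. cerevisiae within a five-strain barcoded multiplex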). The conditions noted are these: 3 h, at 10 µM, stronger effect = higher value.
Assay [6] can be described thus: reduced mouse 2C T cell binding to pMHC/ICAM-1 vesicles – MLPCN validation set, flow cytometry, LFA-1/ICAM-1 modulator project, pilot screen (AID 2523;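 active = response below a set limit, under 55% cells CD8-positive and vesicle-bound, and CD8 cells' 90th-percentile brightness under 279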;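 as to vesicle binding response: mean PE anti-B7-1 fluorescence of CD8+ cells relative to row control; 100% = QL9-loaded vesicles with DMSO vehicle in the same plate row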). The conditions noted are these: 2C mouse CD8+ T cells, at 7 µM, stronger effect = lower value; double positive events: measured here: CD8+/vesicle+ event percentage.
Assay [7] has as its target Integrin beta-1 (Homo sapiens) + Integrin alpha-4 (Homo sapiens) (UniProt P13612+P05556). The assay can be described thus: alpha4beta1 integrin LIBS antibody binding reduction – U937 cells, HUTS-21 mAb, flow cytometry, validation set, VLA-4 allosteric modulator project, pilot screen (AID 2674;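 active = inhibition above 50%, about 3 SD of the validation set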;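 also: antibody binding induced by the VLA-4 ligand LDV present at three times its Kd; 0% = LDV ligand with antibody and no compound and 100% = antibody without LDV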). Conditions: HUTS-21 LIBS mAb binding, at 6.7 µM, stronger effect = higher value, binding induced by LDV ligand.

The nature of assay [8]: calorie-restriction mimetic ROS inhibitors, yeast – validation compound set, pilot screen (AID 2706;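 active = superoxide response below 65% of plate, a cut near 3 SD across the whole screen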;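 also: yeast exposed to compound for one week at 30 degrees C before staining; 100% = mean of all compound wells on the same plate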). The conditions noted are these: S. cerevisiae aging, superoxide DHE fluorescence; at 10 µM, stronger effect = lower value.
Assay [9] concerns the target Beta-adrenergic receptor kinase 1 (Homo sapiens) (UniProt P25098). The assay can be described thus: GRK2 binders displacing RNA aptamer, biochemical, validation, human GRK2, bead flow cytometry (AID 488806;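 active = aptamer binding inhibition above 30%, about 3 SD of noise from non-fluorescent compounds; inactive = inhibition at or below 30%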). The conditions noted are these: bead-bound GRK2, FAM-aptamer displacement, at 10 µM, stronger effect = higher value.
For assay [10], the target named is AP-2 complex subunit beta (Homo sapiens) (UniProt P63010). The assay can be described thus: beta-arrestin/AP2 interaction blockers – biochemical, validation set, GST-AP2 beads, flow cytometry, pilot screen (AID 504541;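 active = inhibition above 54%, about 3 SD of non-fluorescent compounds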;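 also: AP2 carries R879A mutation and is captured from E. coli lysate; bead-bound FITC arrestin peptide fluorescence measuring arrestin peptide binding to AP2; 0% = DMSO wells and 100% = excess unlabeled arrestin peptide control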). The conditions noted are these: FITC arrestin peptide, at 10 µM, stronger effect = higher value, AP2 beta2 appendage fragment, R879A mutant.
The nature of assay [11]: cytosolic pH regulators acting via V-ATPase – S. cerevisiae, pHLuorin, HTS validation (AID 504600; in the data active = response above about 15%;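 also: plate controls were DMSO for no effect and reference compound for full effect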). The conditions noted are these: V-ATPase proton transport, at 10 µM, stronger effect = higher value.
The test system of assay [12] is anti-desmoglein-3 scFv antibody binding to human DSG3. The assay can be described thus: blockers of pathogenic pemphigus antibody–desmoglein-3 binding – biochemical, validation compound set, bead-based, flow cytometry, pilot screen (AID 588368;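 active = binding below the plate cutoff, the plate median minus 3 SD, with a reading above zero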;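 also: signal is the median channel fluorescence of bead-bound GFP antibody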). The conditions noted are these: Protein G beads, DSG3-Fc, scFv-GFP binding, at 10 µM, stronger effect = lower value.
The nature of assay [13]: Nile Red efflux blockade in pump-expressing yeast – validation compound set, multiplex, phenotypic, pilot screen (AID 588506;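 active = efflux inhibition above 0.42, the validation set average plus 4 SD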;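 also: Nile Red retained in cells so higher fluorescence means more efflux inhibition; 0 = negative control wells and 1 = enniatin B 25 µM full block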). Conditions: S. cerevisiae pump-expressing triplex, Nile Red efflux flow cytometry; at 10 µM; stronger effect = higher value; the pumps come from Candida albicans.
Assay [14] addresses ATP-binding cassette sub-family B member 6 (Homo sapiens) (UniProt Q9NP58). The assay can be described thus: blockers of ABCB6-driven porphyrin uptake – K562-ABCB6 cells, flow cytometry, validation set, pilot screen (AID 588550;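 active = inhibition above the screen-wide mean plus 3 SD, about 51%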;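 also: 0% = DMSO wells and 100% = benzethonium chloride 70 µM positive control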). The conditions noted are these: K562-ABCB6 porphyrin accumulation, 1 h, at 10 µM, stronger effect = higher value.
Assay [15] in a line: AML differentiation inducers, ER-HoxA9 marrow cells – cell-based, GFP/MAC1 double positive, flow cytometry, validation set, primary screen (AID 588685;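 active = differentiation response of at least 50%, scaled between solvent and reference control, from cells with both markers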;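 also: compound exposure lasts four days before antibody staining and flow analysis; 0% = DMSO wells and 100% = 5 µM fulvestrant positive control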). The conditions noted are these: stronger effect = higher value, normalized: vehicle 0, fulvestrant 100.

5 compounds from PubChem BioAssay can be followed below.

Inconclusive results are not listed. Activity calls are given as the source filed them.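 The calls were made as follows, unless noted: active = GFP signal, as percent of the solvent control, above the screen mean plus 3 SD, about 149; inconclusive = no reading because the compound's own fluorescence upset strain identification; inactive = the rest.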

Sequence of Beta-adrenergic receptor kinase 1 (Homo sapiens) (P25098 whole entry, looked up): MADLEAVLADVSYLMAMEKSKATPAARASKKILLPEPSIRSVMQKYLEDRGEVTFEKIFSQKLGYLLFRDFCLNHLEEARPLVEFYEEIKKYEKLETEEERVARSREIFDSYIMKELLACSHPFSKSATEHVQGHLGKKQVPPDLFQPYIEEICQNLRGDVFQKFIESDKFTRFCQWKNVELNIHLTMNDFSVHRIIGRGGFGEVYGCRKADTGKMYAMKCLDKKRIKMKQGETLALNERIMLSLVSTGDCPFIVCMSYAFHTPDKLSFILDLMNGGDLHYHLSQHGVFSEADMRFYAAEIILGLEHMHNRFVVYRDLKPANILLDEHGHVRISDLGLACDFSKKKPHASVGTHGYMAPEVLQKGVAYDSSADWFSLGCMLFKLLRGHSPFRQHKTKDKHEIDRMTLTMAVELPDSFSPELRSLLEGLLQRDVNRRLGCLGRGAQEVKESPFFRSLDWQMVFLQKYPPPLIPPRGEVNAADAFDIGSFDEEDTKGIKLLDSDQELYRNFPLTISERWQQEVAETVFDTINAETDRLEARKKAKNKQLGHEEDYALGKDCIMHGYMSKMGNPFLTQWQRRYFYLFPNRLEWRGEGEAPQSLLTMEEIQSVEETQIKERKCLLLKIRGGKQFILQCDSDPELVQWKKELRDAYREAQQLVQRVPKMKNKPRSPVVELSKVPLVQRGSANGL
Sequence of ATP-binding cassette sub-family B member 6 (Homo sapiens) (Q9NP58 whole entry, looked up): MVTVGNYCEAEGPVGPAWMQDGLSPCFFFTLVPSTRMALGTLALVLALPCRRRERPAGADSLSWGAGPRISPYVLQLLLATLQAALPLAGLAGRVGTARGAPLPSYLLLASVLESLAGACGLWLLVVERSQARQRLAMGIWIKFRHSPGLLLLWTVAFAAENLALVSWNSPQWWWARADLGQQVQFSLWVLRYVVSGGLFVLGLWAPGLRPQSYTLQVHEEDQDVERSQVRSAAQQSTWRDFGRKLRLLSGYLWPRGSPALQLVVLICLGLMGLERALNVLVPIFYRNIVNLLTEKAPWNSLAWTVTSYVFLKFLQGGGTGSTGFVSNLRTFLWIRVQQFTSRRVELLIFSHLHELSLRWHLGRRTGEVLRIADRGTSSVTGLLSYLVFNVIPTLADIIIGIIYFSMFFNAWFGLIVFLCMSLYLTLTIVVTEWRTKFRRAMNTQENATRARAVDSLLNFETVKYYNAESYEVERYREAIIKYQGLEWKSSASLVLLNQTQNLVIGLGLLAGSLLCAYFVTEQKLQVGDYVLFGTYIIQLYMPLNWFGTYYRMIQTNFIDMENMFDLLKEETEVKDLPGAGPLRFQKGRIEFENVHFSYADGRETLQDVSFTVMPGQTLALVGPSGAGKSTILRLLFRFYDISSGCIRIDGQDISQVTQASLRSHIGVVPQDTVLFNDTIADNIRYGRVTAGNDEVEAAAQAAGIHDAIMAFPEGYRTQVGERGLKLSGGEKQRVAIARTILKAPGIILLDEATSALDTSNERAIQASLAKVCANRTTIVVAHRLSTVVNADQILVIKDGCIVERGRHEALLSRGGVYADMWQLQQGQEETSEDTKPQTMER
Sequence of Integrin beta-1 (Homo sapiens) + Integrin alpha-4 (Homo sapiens) (P05556 whole entry, looked up): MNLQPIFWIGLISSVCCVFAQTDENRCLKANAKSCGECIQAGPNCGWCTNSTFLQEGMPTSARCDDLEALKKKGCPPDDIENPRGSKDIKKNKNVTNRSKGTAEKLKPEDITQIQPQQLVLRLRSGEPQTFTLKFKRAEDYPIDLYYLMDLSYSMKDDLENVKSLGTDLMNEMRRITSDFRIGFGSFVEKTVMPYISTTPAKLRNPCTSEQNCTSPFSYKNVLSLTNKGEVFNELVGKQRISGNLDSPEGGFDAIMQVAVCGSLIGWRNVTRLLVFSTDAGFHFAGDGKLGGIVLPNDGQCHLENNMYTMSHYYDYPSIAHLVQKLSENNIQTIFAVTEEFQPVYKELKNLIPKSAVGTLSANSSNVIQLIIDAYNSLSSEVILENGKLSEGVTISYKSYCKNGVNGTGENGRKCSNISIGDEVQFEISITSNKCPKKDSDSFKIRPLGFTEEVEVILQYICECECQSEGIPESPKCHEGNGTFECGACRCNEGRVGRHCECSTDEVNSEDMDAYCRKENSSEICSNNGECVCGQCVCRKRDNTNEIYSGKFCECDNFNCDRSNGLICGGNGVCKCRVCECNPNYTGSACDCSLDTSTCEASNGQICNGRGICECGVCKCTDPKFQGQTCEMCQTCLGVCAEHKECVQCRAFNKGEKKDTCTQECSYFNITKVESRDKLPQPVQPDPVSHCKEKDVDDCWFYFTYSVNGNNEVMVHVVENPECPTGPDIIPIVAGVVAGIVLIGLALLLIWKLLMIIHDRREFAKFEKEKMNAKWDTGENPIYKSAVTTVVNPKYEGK
Sequence of Integrin beta-1 (Homo sapiens) + Integrin alpha-4 (Homo sapiens) (P13612 whole entry, looked up): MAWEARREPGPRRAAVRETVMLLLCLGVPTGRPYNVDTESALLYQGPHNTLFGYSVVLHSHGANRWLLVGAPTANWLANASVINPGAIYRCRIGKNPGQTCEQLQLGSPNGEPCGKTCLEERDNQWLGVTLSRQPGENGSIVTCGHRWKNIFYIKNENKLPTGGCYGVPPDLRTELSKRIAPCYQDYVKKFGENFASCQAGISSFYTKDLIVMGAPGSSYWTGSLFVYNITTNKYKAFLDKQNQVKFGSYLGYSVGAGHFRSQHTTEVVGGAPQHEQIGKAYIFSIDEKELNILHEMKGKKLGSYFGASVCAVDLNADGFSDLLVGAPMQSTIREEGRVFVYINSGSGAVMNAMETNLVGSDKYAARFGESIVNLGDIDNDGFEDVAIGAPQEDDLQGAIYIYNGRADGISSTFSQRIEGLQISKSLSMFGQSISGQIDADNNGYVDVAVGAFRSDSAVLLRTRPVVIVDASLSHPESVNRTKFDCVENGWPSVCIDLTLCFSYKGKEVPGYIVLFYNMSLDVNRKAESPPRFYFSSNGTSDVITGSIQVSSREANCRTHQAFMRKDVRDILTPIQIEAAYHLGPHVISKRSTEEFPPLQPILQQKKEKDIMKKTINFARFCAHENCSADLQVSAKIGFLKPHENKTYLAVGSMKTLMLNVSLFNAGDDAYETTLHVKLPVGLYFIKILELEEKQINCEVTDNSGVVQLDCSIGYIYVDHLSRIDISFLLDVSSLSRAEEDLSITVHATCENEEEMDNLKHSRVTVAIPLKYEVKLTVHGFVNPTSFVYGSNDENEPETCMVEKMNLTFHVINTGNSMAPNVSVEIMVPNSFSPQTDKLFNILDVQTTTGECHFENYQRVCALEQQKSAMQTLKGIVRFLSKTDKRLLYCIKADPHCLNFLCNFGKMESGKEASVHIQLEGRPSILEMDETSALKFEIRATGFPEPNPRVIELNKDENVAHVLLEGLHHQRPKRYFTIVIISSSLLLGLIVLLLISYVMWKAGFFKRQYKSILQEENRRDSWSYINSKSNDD
Sequence of AP-2 complex subunit beta (Homo sapiens) (P63010 whole entry, looked up, the tested form may be a part, one chain of several): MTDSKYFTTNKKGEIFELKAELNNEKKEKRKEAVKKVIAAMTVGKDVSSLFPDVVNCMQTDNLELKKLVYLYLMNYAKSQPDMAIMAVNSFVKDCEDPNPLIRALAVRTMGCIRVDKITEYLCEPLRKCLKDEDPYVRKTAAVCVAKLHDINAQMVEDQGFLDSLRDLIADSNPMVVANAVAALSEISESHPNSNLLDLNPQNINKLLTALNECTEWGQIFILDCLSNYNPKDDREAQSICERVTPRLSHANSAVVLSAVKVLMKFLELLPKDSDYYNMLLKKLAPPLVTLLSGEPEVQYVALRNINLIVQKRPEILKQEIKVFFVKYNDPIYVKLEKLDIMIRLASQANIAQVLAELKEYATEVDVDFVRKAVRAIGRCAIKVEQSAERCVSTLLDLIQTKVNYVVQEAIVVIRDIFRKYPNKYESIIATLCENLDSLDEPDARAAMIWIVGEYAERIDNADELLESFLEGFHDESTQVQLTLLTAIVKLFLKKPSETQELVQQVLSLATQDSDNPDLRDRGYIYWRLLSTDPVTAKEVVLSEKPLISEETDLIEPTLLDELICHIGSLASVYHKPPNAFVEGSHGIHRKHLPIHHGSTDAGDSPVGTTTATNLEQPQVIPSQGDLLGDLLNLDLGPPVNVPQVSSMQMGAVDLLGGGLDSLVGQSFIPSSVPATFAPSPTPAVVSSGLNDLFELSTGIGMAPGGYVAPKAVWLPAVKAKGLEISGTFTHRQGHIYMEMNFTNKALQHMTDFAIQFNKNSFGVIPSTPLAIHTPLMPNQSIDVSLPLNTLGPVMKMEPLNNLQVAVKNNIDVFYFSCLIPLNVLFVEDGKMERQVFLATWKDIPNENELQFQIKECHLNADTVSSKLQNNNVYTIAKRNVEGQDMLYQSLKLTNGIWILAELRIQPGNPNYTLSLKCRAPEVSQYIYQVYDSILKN

For `CC[N+](C)(CC)CCOC(=O)C(O)(c1ccccc1)C1CCCCC1` (stereo not given), in [1], the percent of DMSO control GFP is 101% (inactive). The GFP response vs DMSO is 103% (inactive) in [2] and 105% (inactive) in assay [4]. Moreover, the percent response of DMSO control in assay [3] is 105% (inactive). Also, the GFP response, % of DMSO in assay [5] is 103% (inactive). In addition, the double positive events in [6] came out at 57.8%. For the same compound, the vesicle binding response in assay [6] was 175% (inactive). Also, the inhibition in assay [7] was -32.9% (inactive); in assay [10] it was -1.88% (inactive); in [14], -1% (inactive). Moreover, the superoxide response (% of plate) in assay [8] was 102% (inactive). In addition, the aptamer binding inhibition in [9] was -3% (inactive). Moreover, the response in [11] is 6.06% (inactive). Moreover, the binding (% of control) in assay [12] is 98.5% (inactive). For the same compound, the efflux inhibition (fraction of control) in assay [13] is -0.01 (inactive). Further, the differentiation response in assay [15] is 0% (inactive).
As for `OCCN1CCN(CCCN2c3ccccc3Sc3ccc(Cl)cc32)CC1`, the percent of DMSO control GFP in [1] was 104% (inactive). The figures for the GFP response vs DMSO in assay [2] and in [4] were 104% (inactive) and 112% (inactive), respectively. In assay [3], the percent response of DMSO control was 100% (inactive). The GFP response, % of DMSO in assay [5] is 121% (inactive). Moreover, in [6], the double positive events stood at 64.3%. For the same compound, the vesicle binding response in assay [6] is 268% (inactive). Also, the inhibition in assay [7] is 68.7% (active); in assay [10] it was 29.9% (inactive); in assay [14], -3% (inactive). The superoxide response (% of plate) in assay [8] is 111% (inactive). Further, the aptamer binding inhibition in [9] was -10% (inactive). Also, the response in assay [11] was 5.46% (inactive). Besides, the binding (% of control) in [12] was 115% (inactive). In [13], the efflux inhibition (fraction of control) is 0.71 (active). In assay [15], the differentiation response was -11.9% (inactive).
For `C[C@@H]1C[C@H]2[C@@H]3CCC4=CC(=O)C=C[C@]4(C)[C@@]3(F)[C@@H](O)C[C@]2(C)[C@H]1C(=O)CO`, the percent of DMSO control GFP in assay [1] is 102% (inactive). For the same compound, the GFP response vs DMSO in assay [2] is 97.9% (inactive); in [4] it was 81.3% (inactive). Further, the percent response of DMSO control in [3] is 109% (inactive). Further, the GFP response, % of DMSO in assay [5] is 96.6% (inactive). The double positive events in assay [6] was determined as 54.1%. In addition, the vesicle binding response in assay [6] was 226% (inactive). For the same compound, the inhibition in [7] was -12.4% (inactive); in assay [10], -3.18% (inactive); in [14] it was 6% (inactive). In addition, the superoxide response (% of plate) in [8] was 107% (inactive). In addition, the aptamer binding inhibition in [9] is -2% (inactive). Moreover, in assay [11], the response was -6.95% (inactive). The binding (% of control) in [12] is 97.8% (inactive). In addition, the efflux inhibition (fraction of control) in [13] was -0.12 (inactive). The differentiation response in assay [15] is -11.5% (inactive).
For `COc1ccc(C2C(=O)c3ccccc3C2=O)cc1`, in assay [1], the percent of DMSO control GFP was 97.8% (inactive). The GFP response vs DMSO in assay [2] is 101% (inactive); in [4] it was 111% (inactive). The percent response of DMSO control in [3] was 102% (inactive). The GFP response, % of DMSO in assay [5] was 94.8% (inactive). The compound also registered a double positive events in [6] of 55.9%. In assay [6], the vesicle binding response is 198% (inactive). Moreover, the inhibition in assay [7] was 0.69% (inactive); in assay [10], -15.3% (inactive); in assay [14] it was 4% (inactive). The superoxide response (% of plate) in [8] was 96.8% (inactive). In assay [9], the aptamer binding inhibition is 1% (inactive). Besides, in [11], the response is -9.82% (inactive). Further, the binding (% of control) in assay [12] is 95.6% (inactive). In addition, the efflux inhibition (fraction of control) in assay [13] is -0.24 (inactive). Moreover, in [15], the differentiation response is -18% (inactive).
On to `COc1ccc(C2N3CC4(C)CN2CC(C)(C3)C4)cc1OC` (stereo not given), for which, in assay [1], the percent of DMSO control GFP is 103% (inactive). In addition, the GFP response vs DMSO in [2] is 99.9% (inactive); in assay [4], 87.3% (inactive). Besides, in [3], the percent response of DMSO control was 107% (inactive). Moreover, the GFP response, % of DMSO in [5] is 107% (inactive). Further, the double positive events in assay [6] came out at 52.7%. Besides, the vesicle binding response in assay [6] is 177% (inactive). Also, the inhibition in [7] was -0.24% (inactive); in assay [10] it was 9.79% (inactive); in [14], 6% (inactive). Moreover, in [8], the superoxide response (% of plate) was 96.9% (inactive). The aptamer binding inhibition in assay [9] is 1% (inactive). In [11], the response was 2.37% (inactive). In addition, the binding (% of control) in assay [12] was 99% (inactive). Further, the efflux inhibition (fraction of control) in [13] was -0.09 (inactive). In addition, the differentiation response in assay [15] is -13.1% (inactive).

Usually inhibition stands for the change of the read-out against control, counted positive when it falls.
